For 40 compounds, growth results are on record in PubChem BioAssay (NCI).

Each structure is given as a SMILES string. Where “and” joins values, the source holds several entries; their conditions need not be identical. Equal values may be shown once. The panel holds about 83,000 compounds, 20% with a hit somewhere; the sample as a whole holds those more often.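 48-hour exposure, single concentration, 96-well plates; percent growth endpoint where 0 means no net growth. Active: below 10.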 Calls of active or inactive are those of the source.

The experiment concerns EKVX NSCLC. The experiment can be described thus: NCI-60 one-dose screen, 48 h (100 = growth as untreated, 0 = no growth, -100 = all killed). Conditions: 10 µM unless noted. How it is done: Growth inhibition of the EKVX human Non-Small Cell Lung tumor cell line is measured as a screen for anti-cancer activity. Cells are grown in 96 well plates and exposed to the test compound for 48 hours. Compounds are tested at a single concentration, which is 10^-5 M for most compounds. The reported endpoint is percent growth (GI% or GIPRCNT), where numbers from 0 - 100% represent growth inhibition, and numbers from -100% - 0 represent cell death. For example, a value of 40 represents 60% growth inhibition. A value of 0 means no net growth occurred over the course of the experiment. A value of -40 indicates 40% of cells at the beginning of the experiment died by the end of the experiment. A value of -100 means all cells are dead at the end of the experiment.
NCI-60 Human Tumor Cell Lines Screen was performed using the standard one-dose NCI protocol, which is described in more detail at https://dtp.cancer.gov/discovery_development/nci-60/default.htm.
Compounds with GIPRCNT values below 10 were considered active. Activity score was based on GIPRCNT using the following formula: […]
Score is 0 for GIPRCNT values of 100 or above, 50 for GIPRCNT values of 0, and 100 for GIPRCNT values of -100.
For `O[C@H]1[C@H]2c3cc4c(cc3CN3CCC(=C[C@@H]1O)[C@H]23)OCO4`, the growth is 37.2% (inactive). On to `CCOC(=O)/C=C/c1ccc([N+](=O)[O-])o1`, for which the growth is 107% (inactive).

Consider `CN(C)C(=O)SC1=C(c2c(Cl)cccc2Cl)C(=O)c2ccccc21`, for which the growth is 0.799% (active). As to `Cc1c2ccccc2c(C)c2c1ccc1ccccc12`, the growth was 88.7% (inactive).

Take `Oc1c(Cl)cc(Cl)c2cccnc12`: the growth is 58.9% (inactive) and 51.5% (inactive).

Consider `Cc1ccc(N=C=C(c2ccccc2)c2ccccc2)cc1`, for which the growth is 90.6% (inactive).

For the compound `C/C=C1\SC(=S)NC1=O`, the growth is 95.1% (inactive).

In the case of `O=C(/C=C\c1cc(Br)ccc1O)/C=C/c1cc(Br)ccc1O`, the growth is 8.88% (active). For the compound `Nc1nc(N)c2nc(CNc3ccc(C(=O)NC(CCC(=O)O)C(=O)O)cc3)cnc2n1` (stereo not given), the growth is 72.9% (inactive) and 44.4% (inactive).

Turning to `O=C(Oc1cccc2cccnc12)c1ccccc1`, the growth is 91% (inactive) and 107% (inactive). For the compound `CCCCCCCCCCCCCCCC[N+](C)(CCO)Cc1cnc[nH]1` (stereo not given), the growth is 38.1% (inactive). With `COc1cc(/C=C(/C)C[N+](=O)[O-])ccc1O`, the growth was 109% (inactive). In the case of `O=C(/C=C/c1cccc(Cl)c1)c1ccccc1`, the growth is 93.5% (inactive). With `CCCCCCCCCCCCCCCCOP(=O)([O-])OCC[N+](C)(C)C`, the growth was 46.9% (inactive).

As to `Cc1cc2nc(CS)[nH]c2cc1C`, the growth is 84.8% (inactive). With `COc1ccccc1/C=C\C(=O)c1ccccc1`, the growth is 85.2% (inactive). Regarding `N#CC1C(=O)SC2c3ccccc3C(=O)c3ccccc3C12` (stereo not given), the growth is 107% (inactive).

Consider `CC(C)(C)c1ccc(O)c(C2CCCCC2)c1`, for which the growth is 115% (inactive). As to `O=C(Nc1cccc(Br)c1)Oc1cccc2cccnc12`, the growth is -17.3% [100 µM] (active).

As to `Nc1nc(N)c2c(ccc3c2ccn3Cc2cccc([N+](=O)[O-])c2)n1`, the growth is -93.8% (active). The value for `COc1cc(NS(C)(=O)=O)ccc1Nc1c2ccccc2nc2ccccc12` was 58.8% [2.5 µM] (inactive); that for `O=C1c2cccnc2-c2nccc3c2c1nc1cc(Br)ccc13` was 32% (inactive) and -81.4% (active); that for `N[C@H](C(=O)O)[C@@H]1CC(Cl)=NO1` was 23.6% [20 µM] (inactive). As for `CC(=Nc1ccc(N(C)C)cc1)c1ccccc1`, the growth is 58.6% (inactive). Regarding `COc1ccc(N=N/N=c2\sc3cc(OC)ccc3n2C)cc1`, the growth is 74.8% (inactive).

For the compound `Cc1ccc2nc(-[n+]3cc4ccccc4cc3C)ccc2c1`, the growth is 62% (inactive).

Take `Cc1ccc(NS(=O)(=O)c2ccc(C)cc2)cc1`: the growth was 96.3% (inactive).

As to `O=C(Nc1cccc(Br)c1)Oc1ccc(Cl)c2cccnc12`, the growth is -18.3% [100 µM] (active).

On to `O=C(O)C1C2CC3C(OC(=O)C31)C2Br` (stereo not given), for which the growth is 106% (inactive) and 95.6% (inactive).

In the case of `Oc1ccc(/C=N/NC(=S)Nc2ccccc2)nc1`, the growth is 32.6% (inactive). On to `CC(=O)ON=C1C=CC(=C(C#N)c2ccccc2)C=C1`, for which the growth was 82.7% (inactive). As for `O=[N+]([O-])c1ccc(N=Nc2ccc(O)cc2O)cc1`, the growth is 58.8% (inactive). For `O=C1OCc2cccc3cccc1c23`, the growth is 88.2% (inactive). `COc1ccccc1OC(=O)Oc1ccccc1OC`: the growth is 118% (inactive) and 97% (inactive). Turning to `O=C1c2ccccc2C(=O)N1c1ccccc1`, the growth was 93% (inactive). Consider `O=C1NC(=O)/C(=C/C=C/c2ccccc2)S1`, for which the growth was 62.5% (inactive). Regarding `N#Cc1ccc([N+](=O)[O-])o1`, the growth is 105% (inactive). For the compound `O=C1c2ccccc2C(=O)c2sc(Nc3ccc(Cl)cc3)nc21`, the growth is 53.6% (inactive).

On to `O=C(/C=C\c1ccccc1)N1c2ccccc2CC1c1c[nH]c2ccccc12` (stereo not given), for which the growth was 66% (inactive). Consider `CCC1OC(OC)C=CC1=O` (stereo not given), for which the growth was 89% (inactive).
